Screening results (PubChem)
miR122 inh = miR-122 suppressors via Renilla sensor increase, primary screen, cell-based, Huh7 psiCHECK-miR122, Renilla luciferase, single point | 0.14% of 340,000 active | 48 h | activation, % at 12.5 µM;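 active = mean activation of 30% or more, with every replicate also reaching 30%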;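 also: higher luciferase signal means stronger suppression of miR-122 activity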
Each line names hits and unclear results; the compound was inactive in the other large screens. The entries come from a sample that favours hits as a whole.

Oc1ccc(/C=N/NP(=S)(c2ccccc2)c2ccccc2)cc1	none
O=c1c2ccccc2nc(/C=C/c2ccc([N+](=O)[O-])o2)n1-c1ccc(O)cc1	none
O=C1NC(=O)N(CCC2=CCCCC2)C(=O)/C1=C\c1cccs1	miR122 inh 33
COc1ccc(NP(=O)(Oc2ccc(Cl)cc2)Oc2ccc(Cl)cc2)cc1OC	none
CN1CCN(c2ccc([N+](=O)[O-])c3no[n+]([O-])c23)CC1	miR122 inh 35.1
CC(C)C(NC(=O)C(C(C)C)N(C)C)C(=O)N(C)C(C(=O)N1CCCC1C(=O)N1CCCC1C(=O)NCc1ccccc1)C(C)C (centres undefined)	none
CCOc1ccccc1NC(=O)N1CCC2(CC1)OCCO2	none
C[C@@H]1O[C@@H](O[C@H]2C[C@@H](O)[C@]3(CO)[C@H]4[C@H](O)C[C@]5(C)[C@@H](C6COC(=O)C6)CC[C@]5(O)[C@@H]4CC[C@]3(O)C2)[C@H](O)[C@H](O)[C@H]1O (some centres undefined)	none
COc1ccc(-c2nc3ccccc3n2OC(=O)N(C)C)cc1	none
CN=C1CN(O)C(c2ccccc2)c2cc(Cl)ccc2N1 (centres undefined)	none
